{"source": "PubChem BioAssay AID686970", "about": "(National Center for Advancing Translational Sciences (NCATS), 2013)", "note": "Hit rate of the full screen: of about 360,000 compounds, about 6,000 (1.7%) were called active. About 8% were inconclusive and are not listed. The call rests on the fitted dose curve; in most records, active means well fitted cell-killing curve with a large enough effect; inconclusive means small, poorly fitted or top-dose-only effect, or effect the other way; inactive means flat fitted curve, though single readings scatter. For the sample, actives were picked, then their nearest neighbours and some compounds at random. Potency means the concentration at half of the fitted maximal effect.", "data": [{"assay": "qHTS for induction of synthetic lethality in tumor cells producing 2HG: qHTS for the HT-1080-NT fibrosarcoma cell line; further: nearly all actives have a fitted effect of over 55% in size", "conditions": "HT-1080-NT fibrosarcoma viability, CellTiter-Glo ATP luminescence, 48 h; series mostly up to 46.1 µM; activity, negative = less viability: at the top concentration", "from_the_text": "Unbiased genomic sequencing for 22 glioma genomes found recurrent mutation of IDH1 on chromosome 2q33, a gene encoding the cytosolic isoform of IDH1 associated with the tricarboxylic acid cycle (TCA) that catalyzes the oxidative decarboxylation of isocitrate, yielding alpha-ketoglutarate and CO2 via NADP+ to NADPH conversion. Subsequent studies confirmed the recurrent IDH mutations in up to 70% of secondary gliomas and in 10% of AML cases. In addition, the somatic mutation of cancer-associated IDH1 is a point mutation resulting in various amino-acid substituents at Arginine132 (IDH1 R132), a key residue found in the enzyme's active site that when mutated, results in the loss-of-function in metabolizing isocitrate but confers a gain-of-function to produce the oncometabolite 2-hydroxyglutarate (2HG). This in effect defines IDH1 as an oncogene and provides an extraordinary opportunity to discover chemical probes against mutant IDH1 that may translate into much needed new therapies for glioma and AML patients.\nThis assay aims to perform a synthetic lethal screen for chemical probes specific for 2HG-producing tumor cells using matched paired cell lines (1) HT-1080-NT fibrosarcoma cell line that overproduces 2HG and (2) HT-1080-IDH1KD cell line which has IDH1 expression knocked-down. Desirable compounds are toxic to the NT fibrosarcoma cells but not to the IDH1KD cell line. The data in this AID corresponds to the results of the qHTS against the HT-1080-NT fibrosarcoma cell line.\n[1] Dang L, Jin S, Su SM. IDH mutations in glioma and acute myeloid leukemia. Trends of Mol Med. 2010; 16(9): 387-97.\n[2] Dang L et al. Cancer-associated IDH1 mutations produce 2-hydroxyglutarate. Nature. 2010; 465(7300):966.\nNIH Molecular Libraries Probe Production Centers Network [MLPCN]\nNIH Chemical Genomics Center [NCGC]\nAssay Submitter (PI): Lenny Dang Ph.D., Agios Pharmaceuticals\nSuspensions of trypsinized HT-1080-NT cells were dispensed into white, tissue culture-treated, solid 1536-well plates at 5uL/well (750 cells/well final concentration) in RPMI medium supplemented with 5% FBS. Plates were incubated at 37 degrees C for 2 hours, after which 23 nL of compounds or DMSO were delivered to each well using a pin tool. Plates were then incubated at 37 degrees C for an additional 48 hours. CellTiter-Glo viability reagent (Promega) was dispensed into wells (2.5uL/well) and incubated at room temperature for 10 minutes. The plates were measured on a PerkinElmer ViewLux plate reader for luminescent signal (clear filter, 1 sec exp). DMSO-treated control wells and media-only (no cells) control wells were used to normalize %Activity of identified toxic compounds; DMSO-treated wells corresponded to 0%Activity (100% viability), while media-only controls were used to normalize 100%Activity (0% viability).\nConcentration-response curves were fitted to the signals arising from the resulting luminescence. The concentration-effect curves were then classified based on curve quality (r2), response magnitude and degree of measured activity, and compounds were subsequently categorized based on their curve class.", "values": [{"smiles": "COc1ccc(C(N)c2csc(NC(=O)Nc3cccc(C(F)(F)F)c3)n2)cc1", "note": "(centres undefined)", "Potency": "20.6 µM (active)"}, {"smiles": "CCOC(=O)/C(=N\\Nc1cc(Cl)ccc1Cl)N1CCN(C)CC1", "Potency": "16.4 µM (active)"}, {"smiles": "O=C(Nc1cnn(Cc2ccc(Cl)cc2)c1)C1CCCC1", "activity, negative = less viability": "-3.72% (inactive)"}, {"smiles": "Cc1ccc(C)c(S(=O)(=O)N2CCN(c3ncnc4sccc34)CC2)c1", "Potency": "5.8 µM (active)"}, {"smiles": "COC(=O)c1sc(NC(=S)NC(=O)c2ccc(C)cc2)nc1C", "activity, negative = less viability": "17.2% (inactive)"}, {"smiles": "O=C(NC(Nc1nc2ccc([N+](=O)[O-])cc2s1)(C(F)(F)F)C(F)(F)F)c1ccccc1", "Potency": "5.17 µM (active)"}, {"smiles": "COc1ccc(Br)cc1/C=N/Nc1ccc(Cl)c(C(=O)O)c1", "activity, negative = less viability": "6.6% (inactive)"}, {"smiles": "CCc1nc2c(OCc3ccc(Cl)cc3Cl)cccn2c1N(C)C(=O)C(C)C", "Potency": "16.4 µM (active)"}, {"smiles": "Cc1ccc(NC(=S)N(CCN2CCCCC2)Cc2ccco2)cc1C", "activity, negative = less viability": "-4.57% (inactive)"}, {"smiles": "CCCN1CCn2c3c(c4cc(Br)ccc42)CCCC31", "note": "(centres undefined)", "activity, negative = less viability": "2.41% (inactive)"}, {"smiles": "Cc1ccc(SCC(=O)NC(=O)NCc2ccco2)c(C)c1", "activity, negative = less viability": "-4.84% (inactive)"}, {"smiles": "CC1(C(=O)NS(=O)(=O)c2cccc(OC(F)F)c2)CCN1C(=O)COc1ccc(Cl)cc1", "note": "(centres undefined)", "activity, negative = less viability": "20.8% (inactive)"}, {"smiles": "CCNC(=O)C1(C)CCCN(Cc2noc(-c3ccccc3OC)n2)C1", "note": "(centres undefined)", "activity, negative = less viability": "19.6% (inactive)"}, {"smiles": "Cc1ccccc1OCCOc1ccc([N+](=O)[O-])cc1/C=N/n1cnnc1", "Potency": "2.31 µM (active)"}, {"smiles": "CCOC(=O)C1=CCC(c2ccc(F)cc2)N(S(=O)(=O)c2ccc(C)cc2)C1", "note": "(centres undefined)", "activity, negative = less viability": "-28.5% (inactive)"}, {"smiles": "CCOC(=O)C1CCCN(C(=O)c2cc(-c3cccs3)oc2C)CC1", "note": "(centres undefined)", "activity, negative = less viability": "-4.19% (inactive)"}, {"smiles": "N#Cc1ccc(C(C(=O)NCc2ccccc2)n2c(=O)c(-c3ccco3)nc3ccccc32)cc1", "note": "(centres undefined)", "activity, negative = less viability": "-3.23% (inactive)"}, {"smiles": "CCOC(=O)[C@]12CCC=C1N(CCC1=CCCCC1)C(=O)[C@H](CC(=O)NCc1ccc(C)o1)C2", "activity, negative = less viability": "9.86% (inactive)"}, {"smiles": "CN(c1ccccc1)S(=O)(=O)c1cc(C(=O)Nc2nc3ccccc3[nH]2)ccc1Cl", "activity, negative = less viability": "-2.94% (inactive)"}, {"smiles": "Cc1cccc(C)c1NC(=O)C(c1cccc(F)c1)N1CCN(C)CC1", "note": "(centres undefined)", "activity, negative = less viability": "5.7% (inactive)"}, {"smiles": "CC(OC(=O)c1ccc(NC(=O)CC#N)cc1)C(=O)Nc1ccc(S(=O)(=O)N2CCCC2)cc1", "note": "(centres undefined)", "activity, negative = less viability": "-0.404% (inactive)"}, {"smiles": "Cc1cccc(NS(=O)(=O)c2ccc(C)c(C(N)=O)c2)c1", "activity, negative = less viability": "4.32% (inactive)"}, {"smiles": "COc1cccc(/C=N/Nc2ccc(S(=O)(=O)Nc3ccccc3C(=O)O)cc2[N+](=O)[O-])c1O", "activity, negative = less viability": "-0.335% (inactive)"}, {"smiles": "O=S1(=O)C[C@@H](N2CCN(CCO)CC2)[C@H](COCc2ccccc2)N1", "activity, negative = less viability": "14.5% (inactive)"}, {"smiles": "C=C1C(=O)[C@]23C[C@H]1CCC2[C@@]1(C)C(C[C@@H]3O)[C@](C)(C(=O)O)CC[C@@H]1O", "note": "(some centres undefined)", "Potency": "18.4 µM (active)"}, {"smiles": "Nc1[nH]c(C(=O)c2ccccc2)c(-c2ccc(Br)cc2)c1C(=O)NC1CC1", "activity, negative = less viability": "0.942% (inactive)"}, {"smiles": "O=C(Nc1ccc2c(c1)OCCO2)C(C1CC1)N1CCC(Cc2ccccc2)CC1", "note": "(centres undefined)", "activity, negative = less viability": "-1.64% (inactive)"}, {"smiles": "CCOC(=O)N1CCN(C(=O)c2ccccc2N(Cc2ccccc2)S(=O)(=O)c2ccc(OC)cc2)CC1", "Potency": "3.26 µM (active)"}, {"smiles": "COc1ccc(C(C(=O)Nc2c(C)cccc2C)N2CCN(c3ccc(C)cc3)CC2)cc1", "note": "(centres undefined)", "activity, negative = less viability": "14.4% (inactive)"}, {"smiles": "COc1ccc(-c2sc3ccc(OC)cc3c2C#Cc2ccccn2)cc1", "activity, negative = less viability": "-11.5% (inactive)"}, {"smiles": "O=C(CCCN1C(=O)C(c2ccccc2)Oc2cccnc21)Nc1ccccc1Br", "note": "(centres undefined)", "activity, negative = less viability": "-2.47% (inactive)"}, {"smiles": "C=C1C(=O)OC2C1CCC(C)=CCCC1(C)OC21", "note": "(centres undefined)", "Potency": "16.4 µM (active)"}, {"smiles": "CCCCN1C[C@H](c2ccc(Br)cc2)[C@@H](CC(=O)Nc2ccc(Br)cc2)C1=O", "activity, negative = less viability": "-4.62% (inactive)"}, {"smiles": "COc1cc(C2C(C#N)=C(N)Oc3n[nH]c(-c4ccccn4)c32)cc(OC)c1OC", "note": "(centres undefined)", "activity, negative = less viability": "-0.64% (inactive)"}, {"smiles": "COc1nc(N=C(N)N)nc2c(C)cccc12", "activity, negative = less viability": "0.365% (inactive)"}, {"smiles": "Cc1occc1C(=O)NNC(=S)NCC(C)C", "activity, negative = less viability": "1.03% (inactive)"}, {"smiles": "Cc1ccc(C(=O)Nc2c(-c3ccccc3)[nH][nH]c2=O)cc1", "activity, negative = less viability": "18.6% (inactive)"}, {"smiles": "CC1(C)OC(=O)C2=C(C[C@@H](C3CC3)O[C@H]2CCc2cccc(Cl)c2)O1", "activity, negative = less viability": "-21.7% (inactive)"}, {"smiles": "Cc1cc(=O)oc2cc(OCCC[n+]3ccccc3)ccc12", "activity, negative = less viability": "16% (inactive)"}, {"smiles": "Cc1cc(OCC(=O)Nc2nccs2)c2c(C)c(C)c(=O)oc2c1", "activity, negative = less viability": "8.6% (inactive)"}, {"smiles": "COc1cccc(-n2c(SCC(=O)c3c[nH]c4ccccc34)nc3ccccc3c2=O)c1", "activity, negative = less viability": "-16.3% (inactive)"}, {"smiles": "CCCCNC(=O)OC1CC2CC1[C@H]1CCCCN1C2=O", "note": "(some centres undefined)", "activity, negative = less viability": "11.3% (inactive)"}, {"smiles": "CSc1nc(N(C)NC(=O)c2cccc(C)c2)c2ccccc2n1", "Potency": "0.13 µM (active)"}, {"smiles": "O=C1CCC(=O)N1CCC(=O)N(C(=O)NC1CCCCC1)C1CCCCC1", "activity, negative = less viability": "2.37% (inactive)"}, {"smiles": "O=C1c2ccccc2C(=O)N1CCC#Cc1ccc2cc(C3(O)CCCCC3)oc(=O)c2c1", "activity, negative = less viability": "20.5% (inactive)"}, {"smiles": "COCCCNC(=O)Cn1cc(/C=C(\\C#N)C(=O)N2CCN(c3ccccc3)CC2)c2ccccc21", "activity, negative = less viability": "0.984% (inactive)"}, {"smiles": "CC(C)c1ccc(CC(=O)N2CCC2(C)C(=O)NS(=O)(=O)c2ccc(C(C)(C)C)cc2)cc1", "note": "(centres undefined)", "activity, negative = less viability": "2.38% (inactive)"}, {"smiles": "CC(=O)Nc1cc(-c2ccccc2N(C)C)cn2c(-c3ccc(F)c(Cl)c3)cnc12", "Potency": "29.1 µM (active)"}, {"smiles": "COc1ccc2oc(=O)cc(-c3cc4ccccc4o3)c2c1", "activity, negative = less viability": "-5.9% (inactive)"}]}]}
